Screening data deposited in PubChem by National Center for Advancing Translational Sciences (NCATS).
Rab9 promoter act – Rab9 promoter activation; Huh7 Rab9 promoter-luciferase reporter, luminescence, 24 h; AID 485297; Potency, µM (series often up to 9.22 µM), usual class: activators; 320,000 compounds, 2.8% hits; also: nearly all actives have a fitted effect of over 60% in size
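Cells were plated at 1500 per well in reduced-serum medium with 10% FBS and left 2 h. Compound in DMSO was then added for 24 h at 37 °C. Reporter signal was read by luminescence after 10 min with luciferase detection reagent.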
p53 reactivation – restores transcriptional activity of mutant p53 | AID 504706 | 320,000 compounds, 0.063% hits | Potency, µM (top dose mostly 92.2 µM), actives largely listed as activators | H1299 p53-A138V BP100-luciferase reporter, luminescence, 24 h; also: nearly all actives have a fitted effect of over 45% in size
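p53-null H1299 cells stably carrying temperature-sensitive p53-A138V and a BP100-luciferase reporter were pinned with compounds (4-point, 1:5 series) and held 24 hrs at 37 deg C. Luminescence was read 10 min after detection reagent.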
ELG1 genotoxic – induces genotoxicity in HEK293T cells with luciferase-tagged ELG1. HEK293T ELG1-luciferase reporter, luminescence, 16 h. Potency, µM (highest dose often 46 µM), most hits filed as activators. 330,000 compounds, 1.3% hits; also: nearly all actives have a fitted effect of over 60% in size
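HEK293T cells expressing luciferase-tagged ELG1 were treated with compound or DMSO for 16 hr at 37°C. Luciferase activity was then read after 30 min with ONE-Glo at room temperature; rising signal flags genetic stress.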
NPC1 promoter act – NPC1 promoter activation | Huh7 NPC1 promoter luciferase reporter, 24 h | Potency, µM (highest dose often 9.22 µM), hits mostly activators | 320,000 compounds, 2.4% hits; also: nearly all actives have a fitted effect of over 60% in size
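Luminescence read-out of NPC1 promoter-driven luciferase in stably transfected Huh7 cells; compounds delivered in DMSO and left 24 h at 37C, 5% CO2, qHTS titration format.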
SMN2 splice up – increases expression of the SMN2 splice variant; Potency, µM (doses to about 46.1 µM), hits mostly activators; 210,000 compounds, 2.8% hits; HEK293 SMN2-luciferase splicing reporter, luminescence, 30-36 h; also: nearly all actives have a fitted effect of over 55% in size
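qHTS luciferase splicing reporter: luminescence rises when SMN2 exon 7 is included in transfected HEK293 cells. Compound exposure lasted 30-36 h at 37C, with 4.5 mM final sodium butyrate as control, followed by a ONE-Glo read.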
FLuc modulator – counter-screen for miR-21 project: firefly luciferase inhibitors or activators; P08659; purified FLuc, Km substrates, luminescence inhibition; Potency, µM (doses to about 57.5 µM), usual class: inhibitors; 360,000 compounds, 6.9% hits; also: nearly all actives have a fitted effect of over 55% in size
Target sequence (P08659 whole entry, looked up): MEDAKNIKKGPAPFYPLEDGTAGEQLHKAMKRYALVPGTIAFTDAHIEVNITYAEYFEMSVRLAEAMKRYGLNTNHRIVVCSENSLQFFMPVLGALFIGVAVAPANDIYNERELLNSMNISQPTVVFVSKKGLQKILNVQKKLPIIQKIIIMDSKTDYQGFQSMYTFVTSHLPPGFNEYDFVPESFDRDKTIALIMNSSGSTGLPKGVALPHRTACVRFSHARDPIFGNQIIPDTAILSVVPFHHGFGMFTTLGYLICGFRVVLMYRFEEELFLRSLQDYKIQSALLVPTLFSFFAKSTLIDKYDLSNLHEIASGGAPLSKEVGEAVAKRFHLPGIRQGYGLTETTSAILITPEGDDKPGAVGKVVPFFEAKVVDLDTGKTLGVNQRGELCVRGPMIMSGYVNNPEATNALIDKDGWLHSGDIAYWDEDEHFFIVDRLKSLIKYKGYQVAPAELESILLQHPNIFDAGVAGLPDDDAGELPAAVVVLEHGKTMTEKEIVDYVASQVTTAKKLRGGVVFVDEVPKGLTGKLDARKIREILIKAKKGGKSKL
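Biochemical qHTS of compounds, final roughly 60 µM downward over six points, against 10 nM purified firefly luciferase using Km concentrations of substrates (10 uM D-luciferin, 10 uM ATP) in Tris acetate pH 7.5 buffer; luminescence output.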
Numbers stand for hits; - = inactive; ? = inconclusive; . = not tested or not shown; [ ] = another dose, or the depositor's remark. An excerpt weighted towards active compounds, which were near 7.4% of everything screened. Calls follow the shape of the dose curve; as a rule, active = well fitted curve in the direction sought with a large enough effect; inconclusive = small, poorly fitted or top-dose-only effect, or another doubt; inactive = no such curve, though single readings can be large; an effect the other way counts as inactive or inconclusive.

SMILES	Rab9 promoter act	p53 reactivation	ELG1 genotoxic	NPC1 promoter act	SMN2 splice up	FLuc modulator
COc1ccc(-n2cc(CNCc3cnc4ccccn34)c(-c3cccc(F)c3)n2)cc1	-	-	-	-	.	8.49µM
O=C(c1cc2ccccc2oc1=O)N(Cc1ccccc1F)C1CCS(=O)(=O)C1 (stereo not given)	?	-	?	-	.	16.9µM
COc1ccc(-c2nc3cnc(N4CCN(C)CC4)nc3n(CCC#N)c2=O)cc1	.	.	.	.	-	.
O=C(Nc1ccc2c(c1)OCO2)O[C@@H]1C[C@H]2CCC(=O)N3CC[C@@H](C1)[C@@H]23	-	.	-	-	.	-
CCOC(=O)/C=C/c1ccc2oc3ccccc3c(=O)c2c1	4µM	-	?	3.5µM	.	2.4µM
O=C(Nc1cccc(-c2nc3ccccc3s2)c1)c1cccs1	-	-	-	-	?	13µM
Cc1cc(C)c(NC(=O)CCc2c(C)noc2C)c(C)c1	-	-	-	-	.	-
O=C(COc1ccccc1)OCc1csc(Nc2ccccc2)n1	-	-	-	-	-	?
COc1ccc(OC)c(NC(=O)CC(=O)Nc2ccc3nc4n(c(=O)c3c2)CCCCC4)c1	.	.	.	.	-	?
Cc1cc2ccccc2c(=O)[nH]1	-[1.84 µM]	-	-	-	-	-
CCCc1nn(C)c(C(=O)Nc2ccc3ccccc3c2)c1Cl	?	?	?	?	14µM	11µM
CCN(CC)c1ccc(/C=N/NC(=O)Cc2ccc(OC)c(OC)c2)cc1	-	-	-	-	.	?
O=C(CSc1nnc(-c2ccc(O)cc2)o1)Nc1ccccc1	2.8µM	?	8.2µM	2.5µM	.	?
Cc1cc(Cl)cc2sc(NC(=O)c3ccco3)nc12	2.2µM	.	2.9µM	?	.	9.5µM
O=C(CN1CCN(C(c2ccccc2)c2ccccc2)CC1)Nc1ccc(N2CCOCC2)cc1	-	-	-	-	13µM	-
CCCCN(C)C(=O)c1cc2cc3cc(OC)ccc3nc2o1	3.5µM	-	-	?	?	13µM
O=c1/c(=C\c2ccc(F)cc2)sc2n1CCCN=2	?	-	?	?	?	13µM
Cc1ccc(NC(=S)N2CCCCC2)cc1C	-	-	-	-	.	24µM
O=C(Nc1nc2c(s1)CN(Cc1ccccc1)CC2)C1CCCC1	?	-	-	-	-	-
COc1ccc(Cl)cc1NC(=O)CSc1nnc2[nH]c(=O)cc(-c3ccccc3)n12	.	.	.	.	.	1.2µM
COc1ccccc1CN(C)C(=O)C(NC(=O)Cc1cccc2ccccc12)C(C)C (stereo not given)	-	-	-	-	.	-
Cc1ccc(-c2nnc(SCc3ccccc3C#N)o2)cc1	.	.	.	.	2.24µM	0.338µM
O=C(c1cc(-c2ccccn2)nc2ccccc12)N1CCN(c2ncccn2)CC1	-	-	-	-	-	?
O=c1c2cn(Cc3ccccc3)c3ccccc3c-2nn1Cc1ccc(F)cc1Cl	-	-	-	-	.	-
O=C(Cn1cnc([N+](=O)[O-])c1)NCCc1ccccc1	-	.	-	-	.	-
SMILES	Rab9 promoter act	p53 reactivation	ELG1 genotoxic	NPC1 promoter act	SMN2 splice up	FLuc modulator
Cc1ccc(C(=O)NCCc2c[nH]c3ccccc23)c(C)c1	3.2µM	?	-	1.6µM	.	6.7µM
Cc1ccc(OCCNc2cc(N3CCN(CCO)CC3)ccc2[N+](=O)[O-])cc1C	-	-	-	-	-	23.9µM
COc1ccc(-n2ncc3c(NCc4cccs4)ncnc32)cc1	1.12µM	-	?	2.51µM	?	9.53µM
O=C(N/N=C(\c1ccccc1)c1ccccn1)c1cccc([N+](=O)[O-])c1	-	?	?	-	-	-
Cc1nnc(N2CCC(C(=O)NCc3ccc(F)cc3)CC2)c2nn(-c3ccc(Cl)cc3)c(C)c12	.	.	.	.	.	-
COc1ccc(Nc2nc(N)nc(CSCCO)n2)cc1	-	-	?	-	-	?
CCCc1nc2ccccc2n2c(-c3cccc(C)c3)c3c(=O)n(C)c(=O)n(C)c3c12	.	.	.	.	-	-
Cc1ccc(NC(=O)CCCn2c(=O)c3cccn3c3ccccc32)cc1C	.	.	.	.	.	-
CCN(CC)CCNC(=O)c1ccc(CSc2nc3ccncc3n2Cc2cccc(F)c2)cc1	.	.	.	.	-	-
CCN1CCOC(=O)C1CC(=O)Nc1ccc(C)c(Cl)c1 (stereo not given)	.	.	.	.	-	-
O=C(NCCOc1ccccc1F)c1cc(F)c(F)cc1Cl	1.4µM	.	?	0.71µM	2µM	3µM
O=C(Cc1ccccc1[N+](=O)[O-])NCc1ccccc1Cl	2.82µM	-	?	3.55µM	?	7.57µM
c1ccc(OCc2nc(-c3cccs3)no2)cc1	3.2µM	?	13µM	3.5µM	?	7.6µM
Cc1n[nH]c(=O)c2c(NC(=O)CSc3nncn3C(C)C)oc(C)c12	-	-	-	-	.	-
COC(=O)c1sc(NC(=S)NC(=O)c2cccc(Br)c2)nc1C	-	-	-	-	.	13.5µM
Oc1ccc(Cl)cc1C1=NNC(c2ccc(Cl)cc2)C1 (stereo not given)	-	28µM	-	-	-	?
Cc1ccc(-n2cc(CN3CCN(c4ccccn4)CC3)c(-c3ccc(F)cc3)n2)cc1	-	-	-	-	.	15.1µM
CN(c1cccc(NC(=O)Nc2cccc(Cl)c2)c1)S(C)(=O)=O	-	-	-	-	-	17µM
Cc1ccc(-c2nc(CC(=O)Nc3cccc(S(=O)(=O)NC4=NCCC4)c3)cs2)cc1	-	-	-	-	.	?
O=C(N/N=C/c1ccc(N2CCOCC2)cc1)c1ccccn1	2.2µM	-	?	2.5µM	.	6.7µM
Cc1ccc(S(=O)(=O)c2nc(S(=O)(=O)c3ccccc3)sc2N2CCN(C)CC2)cc1	-	-	-	-	.	-
Cc1cc(/C=N/NC(=O)c2ccc(O)cc2)c(C)n1C1CC1	-	-	-	-	-	?
N/C(=N\OC(=O)c1ccc([N+](=O)[O-])cc1Cl)c1ccccn1	0.32µM	.	0.33µM	?	.	0.12µM
Cc1ccc(-c2nc3ccccc3[nH]2)cc1NC(=O)c1ccc2c(c1)OCO2	-	-	-	?	-	11µM
COc1ccc(-c2nn(-c3ccccc3)cc2C(=O)N(C)CC(=O)Nc2cccc(F)c2)cc1	-	-	-	-	.	-
O=C(Nc1cccnc1)c1cc(-c2ccc(Br)cc2)nc2ccccc12	-	-	-	-	.	17µM
Cc1ccc(C(=O)c2ccccc2C(=O)OCC(=O)Nc2ccc(SC(F)F)cc2)cc1	-	-	-	-	-	-
O=C(O)/C=C/c1cccc(NC(=O)c2ccc(Cl)cc2)c1	-	-	-	-	.	-
CC(C)(C)c1ccc(C(=O)NNC(=O)Cc2cccc3ccccc23)cc1	-	-	-	-	-	15.1µM
O=C(O)C[C@H](Sc1ccccc1)c1ccccc1	.	.	.	.	-[9.22 µM]	.
